Assay outcomes deposited in PubChem by National Center for Advancing Translational Sciences (NCATS).
G9a inh: blocks human histone lysine methyltransferase G9a | G9a H3K9 monomethylation, AlphaScreen, 2 h | Potency, µM (doses to about 102 µM), for the others: top-dose activity, negative = inhibition, actives largely listed as inhibitors | 8.8% of 350,000 active | AID 504332; further: potency means the concentration at half of the fitted maximal effect; on the % scale 0 is the no-effect control and ±100 the full control effect; nearly all actives have a fitted effect of over 75% in size
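Step 1: enzyme (final 20 nM) with compound, 15 min RT. Step 2: substrate peptide 500 nM and SAM 20 uM, 2 h RT. Step 3: anti-H3K9me1 antibody and AlphaScreen beads, 10 min, then plate read.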
CtBP-E1A inh: CtBP/E1A binding inhibition | AlphaScreen GST-E1A/His-CtBP binding, 1536-well; hits give low values | activity change, % (no concentration beside the values) | 0.49% of 340,000 active | AID 651724; in the data active means activity change below about -65%; inconclusive means mostly about -30% to -63%; further: on the % scale 0 is the no-effect control and ±100 the full control effect
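AlphaScreen with 125 nM GST-E1A and 125 nM His-CtBP (5X stocks) in Tris pH 8.0, 300 mM NaCl, BSA, Tween 20, TCEP. Compounds preincubated 2 h at 37 deg C, then glutathione donor/nickel acceptor beads added for 1 h at 37 deg C in dark.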
Six1-Eya2 blk: Six1/Eya2 interaction inhibition; Q15475+O00167; AlphaScreen GST-Six1/His-Eya2 binding, biochemical; hits give low values; activity change, % (concentration not given with the values); 0.56% of 360,000 active; in the data active means activity change below about -65%; inconclusive means mostly about -30% to -63%; further: on the % scale 0 is the no-effect control and ±100 the full control effect
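Compounds are tested against tagged Six1 and Eya2 proteins bridged by glutathione donor and nickel acceptor beads; after a one-hour incubation at 37 °C without light, AlphaScreen emission is recorded.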
JMJD2A Tudor inh: inhibitors of human JMJD2A Tudor domain | O75164 | AlphaScreen JMJD2A-Tudor / H3K4me3 peptide binding | Potency, µM (top dose mostly 114 µM), without a hit: at the top dose activity change, negative = inhibition, most hits filed as inhibitors | 4.4% of 390,000 active; further: potency means the concentration at half of the fitted maximal effect; on the % scale 0 is the no-effect control and ±100 the full control effect; nearly all actives have a fitted effect of over 50% in size
HP1b binding inh: HP1-beta chromodomain-methylated histone interaction inhibition; P83916; AlphaScreen HP1-beta / biotin-H3K9me3 peptide binding; Potency, µM (doses to about 114 µM), for inactives: at the highest dose activity change, negative = inhibition, most hits filed as inhibitors; 0.56% of 390,000 active; AID 540317; further: potency means the concentration at half of the fitted maximal effect; nearly all actives have a fitted effect of over 70% in size
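Compound inhibition of the preformed complex between 50 nM HP1-beta and 50 nM biotinylated H3K9me3 peptide was read by AlphaScreen. Buffer was PBS pH 7.4 with 0.01% Tween-20. Incubations ran 30 min at room temperature, with 10 ug/mL donor/acceptor beads.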
BAZ2B inh: blocks human BAZ2B | Potency, µM (titrated, usually from 114 µM), without a hit: at the top dose activity change, negative = inhibition, most hits filed as inhibitors | AlphaScreen BAZ2B-H3K14Ac peptide displacement | Q9UIF8 | AID 504333 | 4.4% of 360,000 active; further: potency means the concentration at half of the fitted maximal effect; on the % scale 0 is the no-effect control and ±100 the full control effect; nearly all actives have a fitted effect of over 60% in size
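In this displacement format the biotinylated H3(5-23) peptide acetylated at Lys14 serves as ligand at 50 nM, with BAZ2B at 50 nM in PBS pH 7.4 containing 0.01% Tween-20. Donor and acceptor beads are 10 ug/mL final.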
Starred values were filed as active, the others as inactive; ? = inconclusive; / = no result shown; ! = not confirmed by another sample; [ ] = dose if it differs, or a comment. Most compounds without a hit are left out; they make up all but 10% or so of the library. Unless noted, the call rests on the fitted dose curve; in most records, active means well fitted inhibition curve with a large enough effect; inconclusive means small, poorly fitted or top-dose-only effect; inactive means no such curve, though single readings can be large or run the other way.

SMILES | G9a inh | CtBP-E1A inh | Six1-Eya2 blk | JMJD2A Tudor inh | HP1b binding inh | BAZ2B inh
COc1ccccc1NC(=O)c1ccccc1Nc1ccccc1 | 27% | 0 | -11 | 10% | 42% | 9%
COc1ccc(C=O)cc1COc1ccc2c(c1)OCO2 | 9%[0.501 µM] | -11 | -18 | 7.1µM* | -30% | ?
Cc1cccc(-c2cnc(C(O)c3ccc(F)c(C)c3)[nH]2)c1 (centres undefined) | / | 0 | 9 | / | / | /
Cc1sc2nc(CSc3nnnn3-c3ccc(Cl)cc3)[nH]c(=O)c2c1C | ? | -12 | -1 | -22% | 4% | 1%
CC(=O)c1ccc(NC(=O)C2CCN(S(=O)(=O)c3cccc4cccnc34)CC2)cc1 | 50µM* | 6 | -2 | -23% | 31% | -4%
Cc1ccc(-n2nnnc2CSc2nnc(-c3ccc(O)cc3)o2)cc1 | 12%[59 µM] | 3 | -2 | 1% | 37% | 5%
c1n[nH]c(NC2=NCCC2)n1 | 1% | ? | ? | 45µM* | 74% | 14µM*
CCN(CC)CCOc1ccc2c(c1)C(=NO)c1cc(OCCN(CC)CC)ccc1-2 | ? | 2 | -10 | -27% | -7% | 8%[57.1 µM]
CNC[C@H]1Oc2cc(Br)ccc2S(=O)(=O)N([C@@H](C)CO)C[C@@H]1C | / | 4 | 18 | / | / | /
COc1cc(/C=C2/C(=O)NN(c3cccc(Cl)c3)C2=O)cc(OC)c1O | 14µM* | 3 | -3 | 50µM* | ? | 28µM*
Cc1ccc(C(=O)C2=C(O)C(=O)N(Cc3ccco3)C2c2ccc(N(C)C)cc2)o1 (centres undefined) | / | -11 | 11 | ? | 22% | 35µM*
COc1ccc(NC(=S)NC(=O)c2cc3ccccc3o2)c(OC)c1 | 10µM* | 6 | -3 | -2% | 23% | -4%
COc1cc(CNC2CCCCC2OC)cc(OC)c1OC (centres undefined) | 11µM* | 1 | -3 | ? | ? | ?
Cc1n[nH]c(C)c1Sc1ccccc1N=Cc1cc([N+](=O)[O-])ccc1O | 10µM* | / | / | / | / | 4%
Cc1cccc(NC(=O)C(=O)NCC(c2cccnc2)N2CCN(Cc3ccccc3)CC2)c1 (centres undefined) | -1%[59 µM] | / | / | -4% | 41% | -9%
O=C(CCCCCN1C(=O)c2ccccc2C1=O)Oc1ccc2c3c(c(=O)oc2c1)CCC3 | 6%[59 µM] | -5 | 4 | -20% | 14% | 2%
Cc1cc(/C=C2/C(=O)NN(c3ccccc3)C2=O)c(C)n1-c1cccc(O)c1 | 22µM* | -9 | -22 | -32% | -6% | ?
Cc1ccc2sc(N(CCCN(C)C)C(=O)c3ccc(S(=O)(=O)N4CCOCC4)cc3)nc2c1C | 50µM* | -4 | -8 | -30% | 8% | -7%
CCC(=O)Oc1oc(-c2ccccc2)nc1C=Nc1ccc(C)cc1 | ? | 4 | 9 | -26% | 16% | -2%
Cc1cc(C)c(C(=O)C(C)OC(=O)c2ccccn2)cc1C (centres undefined) | ? | -7 | -1 | 50µM* | 9% | 79µM*
FC(F)(F)c1cccc(-c2cc3nc(NCCCn4ccnc4)ccn3n2)c1 | / | 0 | -4 | / | / | /
CCCCCSc1nc2c(cnn2-c2ccc(F)cc2)c(=O)[nH]1 | 22% | 4 | 7 | 22µM* | 15% | -12%
O=C(Nc1nc(-c2ccccn2)cs1)c1ccc(-c2ccccc2F)o1 | 43%[12.7 µM] | -70* | ? | ? | 39% | 79µM*
S=C1Cc2ccccc2N1 | 4.5µM* | -4 | -21 | 79µM* | ? | -35%
C#CCOCCOCCOCCNc1nc(N2CCN(C(=O)[C@H](CCC(=O)O)n3cc([C@@H](N)CCCCN)nn3)CC2)nc(N2CCN(C(=O)[C@H](CCCCN)n3cc([C@@H](N)CC(N)=O)nn3)CC2)n1 | / | -17 | -16 | 50µM* | 34% | /
SMILES | G9a inh | CtBP-E1A inh | Six1-Eya2 blk | JMJD2A Tudor inh | HP1b binding inh | BAZ2B inh
CC(=O)NC(c1cccc(F)c1)c1nc(-c2cc(F)cc(Cl)c2)cs1 (centres undefined) | / | -23 | 8 | / | / | /
CCOc1ccc(C(=O)c2cc3ccc(O)cc3oc2=O)cc1 | 2% | 3 | 2 | -4% | 19% | 5%
CN(C)c1ccc(NC(=O)CSCc2nc3c(nnn3Cc3ccc(F)cc3)c(=O)[nH]2)cc1 | ? | -6 | -13 | 50µM* | -25% | ?
O=C(O)c1ccccc1-c1nc2cc(Cl)ccc2c(=O)n1O | 2% | 9 | 7 | -10% | 4% | 79µM*
CCOC(=O)c1sc2cccc(F)c2c1S(=O)(=O)N1CCN(c2cccc(Cl)c2)CC1 | 8.9µM* | / | / | -24% | 7% | ?
Cc1c(CCNC(=O)c2ccc(Br)o2)sc2nc(-c3ccc(F)cc3)nn12 | -5%[59 µM] | / | / | 50µM* | 24% | -23%
CCn1nc(C(=O)Nc2nc(-c3ccccn3)cs2)c2ccccc2c1=O | -8%[12.7 µM] | / | ? | -28% | 15% | 0%
CCOc1ccc(S(=O)(=O)NCCC(=O)N(C)CC(=O)Nc2ccc(N3CCOCC3)cc2)cc1 | 35µM* | 6 | 5 | -14% | 7% | -3%
COCc1ccc(O)c2ncccc12 | ? | -95* | -91* | 40µM* | 51% | 1.8µM*
C#CCN1C(=O)S/C(=C/c2cc(C)n(CC)c2C)C1=O | -2% | -12 | -14 | -23% | 29% | 18%
CCOC(=O)c1ccccc1NC(=O)Cn1c(=O)n(CCC(=O)N2CCc3ccccc3C2)c(=O)c2ccccc21 | -19%[59 µM] | / | / | -18% | 56% | 2%
Cc1cc(C)cc(NC(=O)C2CCN(S(=O)(=O)c3cn(C)cn3)CC2)c1 | -1%[12.7 µM] | / | / | 0% | 27% | -9%
O=C1C(Cl)=C(NCCN2CCCCC2)C(=O)c2ccccc21 | 50µM* | -28 | ? | ? | -25% | ?
ClCC1NCC(c2ccccc2Cl)c2c1[nH]c1ccccc21 (centres undefined) | ? | 0 | -18 | ? | 10% | 45µM*
O=C1Nc2c(c(=O)[nH]c(=O)n2-c2ccc(F)cc2)C1(NS(=O)(=O)c1ccc(Cl)cc1)C(F)(F)F (centres undefined) | 4%[59 µM] | / | / | -4% | 22% | -3%
O=C(NCc1cccc(F)c1)C1CCCN(C(=O)N2CCOc3ccccc32)C1 (centres undefined) | -2%[59 µM] | / | / | -19% | 17% | -2%
C/C(=N\Nc1ccc(F)cc1F)c1ccc(N2CCOCC2)cc1 | 7.9µM* | -8 | -8 | ? | -10% | -37%
Cc1nc(SCC(=O)N2CCCC2=O)c2c(C)c(C)sc2n1 | / | -1 | 1 | / | / | /
CCCCC[C@H](O)/C=C/[C@H]1C=CC(=O)[C@@H]1C/C=C\CCCC(=O)O | 35µM*! | / | / | / | / | 50µM*
O=C(Nn1c(-c2ccncc2)nc2ccccc2c1=O)c1ccc(Br)cc1 | 15%[59 µM] | 19 | -6 | -13% | 15% | -18%
COc1ccc2[nH]c(=O)c(CNc3ccccc3C)cc2c1 | 10µM* | 0 | 0 | -27% | -2% | -1%
